Where a name gives a salt, the structure may show the parent alone. ± gives the standard deviation of the averaged measurements.
Tested on: Listeria monocytogenes 10403S
Assay: growth inhibition relative to ceftriaxone-alone control; higher = stronger potentiation of ceftriaxone growth inhibition
Conditions: 10 µM; ceftriaxone 1 ug/ml; 12 h
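Also: End-point A600 read in BHI broth at 37 °C with 2% DMSO, inhibition computed as (1 − OD with compound plus ceftriaxone ÷ OD with ceftriaxone only) × 100.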

Structure (SMILES) | growth inhibition
COc1ccc(-c2ccc3c(N4CCOCC4)nc(N4C[C@@H](C)O[C@@H](C)C4)nc3n2)cc1CO | -4.35 ± 2.4%
CC(C)(C)Cn1c(N)nc2ccc(-c3[nH]c(C(C)(C)C)nc3-c3ccc(F)cc3)nc21 | 97.5 ± 1.3%
Nc1nccc(-c2c(-c3ccc(F)cc3)ncn2C2CCC(O)CC2)n1 (stereo not drawn) | -2.07 ± 1.6%
Cc1cccc2c1NC(=O)/C2=N\Nc1ccc(S(N)(=O)=O)cc1 | -10.2 ± 7.5%
CC(C)=Cc1cccc2c1/C(=N/Nc1ccc(S(N)(=O)=O)cc1)C(=O)N2 | -2.72 ± 0.38%
CCc1nn2ncccc2c1-c1ccnc(NC2CC2)n1 | -4.93 ± 3%
CNC(=O)c1cc(Oc2ccc(NC(=O)Nc3ccc(Cl)c(C(F)(F)F)c3)cc2)ccn1 [Sorafenib (Nexavar)] | 98.7 ± 1.8%
OCCn1cc(-c2ccc3c(c2)CC/C3=N\O)c(-c2ccncc2)n1 | 83 ± 8.8%
Clc1ccc(Nc2nnc(Cc3ccncc3)c3ccccc23)cc1 [Vatalinib 2HCl (PTK787)] | 24.8 ± 20%
C[C@@H](Oc1cc(-n2cnc3ccc(OCC4CCN(C)CC4)cc32)sc1C(N)=O)c1ccccc1Cl | -2.37 ± 3%
COc1cc2c(Oc3ccc4[nH]c(C)cc4c3F)ncnc2cc1OCCCN1CCCC1 [Cediranib (AZD2171)] | 46 ± 7.5%
COc1cccc(-n2ncc3c(N/N=C/c4ccc(S(C)(=O)=O)cc4)ncnc32)c1 | -2.76 ± 9.3%
O=C(NOC[C@H](O)CO)c1ccc(F)c(F)c1Nc1ccc(I)cc1F | 78.4 ± 6.9%
CC[C@@H]1C(=O)N(C)c2cnc(Nc3ccc(C(=O)N[C@H]4CC[C@H](N5CCN(CC6CC6)CC5)CC4)cc3OC)nc2N1C(C)C [BI6727 (Volasertib)] | 56.9 ± 16%
CC[C@@H]1C(=O)N(C)c2cnc(Nc3ccc(C(=O)NC4CCN(C)CC4)cc3OC)nc2N1C1CCCC1 | 41.8 ± 45%
COc1ccc(COc2cc3oc(=O)c4cc(C(C)O)ccc4c3cc2OC)cc1 (stereo not drawn) [Palomid 529] | 18 ± 10%
c1ccc(-c2nc3n(c2-c2ccc4c(c2)OCO4)CCC3)nc1 | -10.3 ± 17%
Clc1ccc(CNc2nccc(-c3cnn4ncccc34)n2)cc1 | -1.66 ± 1.6%
Fc1ccc(-c2ncn(CCCN3CCOCC3)c2-c2ccncc2)cc1 | 1.14 ± 3.2%

Structure (SMILES) | growth inhibition
NC1(Cc2ccc(Cl)cc2)CCN(c2ncnc3[nH]ccc23)CC1 | 35 ± 20%
COc1cc(Nc2ncc3c(n2)-c2ccc(Cl)cc2C(c2c(F)cccc2OC)=NC3)ccc1C(=O)O | 43 ± 37%
CCN(CC)CCNC(=O)c1c(C)[nH]c(/C=C2\C(=O)Nc3ccc(F)cc32)c1C [Sunitinib Malate (Sutent)] | 73.6 ± 12%
CS(=O)(=O)CCNCc1nc(-c2ccc3ncnc(Nc4ccc(F)c(Cl)c4)c3c2)cs1 | 1.67 ± 6.4%
COc1cc2c(cc1Nc1nc(N3CCc4ccccc43)c3cc[nH]c3n1)N(C(=O)CN(C)C)CC2 | 7.28 ± 0.39%
CN(C)CCNC(=O)Nc1ccc(N(C)c2ccnc(Nc3ccc(CS(C)(=O)=O)cc3)n2)cc1 | -2.69 ± 2%
Cc1ccc(NC(=O)c2cccc(C(C)(C)C#N)c2)cc1Nc1ccc2ncn(C)c(=O)c2c1 | 47.4 ± 11%
Oc1cccc(-c2nc(-c3ccccc3)[nH]c2-c2ccncc2)c1 | -3.01 ± 1.1%
Nc1nc(N)c2nc(-c3cccc(O)c3)cnc2n1 | 8.99 ± 4.4%
CN(C)C/C=C/C(=O)Nc1cc2c(Nc3ccc(F)c(Cl)c3)ncnc2cc1O[C@H]1CCOC1 [Afatinib (BIBW2992)] | 45.41 ± 0.44%
COC(=O)Nc1nc2cc(Oc3cccc(NC(=O)Nc4cc(C(F)(F)F)ccc4F)c3)ccc2[nH]1 | -5.06 ± 1.8%
COc1ccc2ncn(-c3cc(O[C@H](C)c4ccccc4C(F)(F)F)c(C(N)=O)s3)c2c1 | 0.811 ± 11%
NC(=O)c1ccc2c(-c3ccnc(NCCCO)n3)c(-c3ccc(F)cc3)nn2c1 | -7.27 ± 16%
Cc1cc(O)cc(C)c1/C=C/c1cncc(C(N)=O)c1 | -0.223 ± 2.4%
CC(C)(O)CC(=O)NCCn1ccc2ncnc(Nc3ccc(Oc4cccc(C(F)(F)F)c4)c(Cl)c3)c21 | 98.62 ± 0.75%
COc1cccc(-n2cnc3c(N/N=C/c4ccncc4)ncnc32)c1 | -10.6 ± 15%
COC(=O)c1ccc2c(C(=Nc3ccc(N(C)C(=O)CN4CCN(C)CC4)cc3)c3ccccc3)c(O)[nH]c2c1 [BIBF1120 (Vargatef)] | 21.6 ± 14%
Cc1ccc(NC(=O)c2ccc(CN3CCN(C)CC3)cc2)cc1Nc1nccc(-c2cccnc2)n1 [Imatinib Mesylate] | 29.9 ± 17%
O=C(Cc1ccc(-c2ccc(OCCN3CCOCC3)cc2)cn1)NCc1ccccc1 | 33.6 ± 8.5%

Source: the supplement of paper PMC5641865, “A screen for kinase inhibitors identifies antimicrobial imidazopyridine aminofurazans as specific inhibitors of the Listeria monocytogenes PASTA kinase PrkA” (The Journal of Biological Chemistry, 2017)
